High-throughput results deposited in PubChem BioAssay by several laboratories.
In the library only some 3.9% were active in any assay of this set; here they are far more common.
ALR inh: inhibitors of human ALR sulfhydryl oxidase, primary screen, biochemical, H2O2 detection, HRP-luminol luminescence, single point; FAD-linked sulfhydryl oxidase ALR (Homo sapiens), P55789; purified ALR, DTT oxidation; inhibition, % (test concentration not listed); 3.8% of 290,000 active; AID 485317, 2010;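 active = mean replicate inhibition above about 79%, with every replicate also reaching it, limit read from the data; inconclusive = only one of the two criteria met; inactive = mean below limit and not every replicate reaching it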
Target sequence (P55789 whole entry, looked up): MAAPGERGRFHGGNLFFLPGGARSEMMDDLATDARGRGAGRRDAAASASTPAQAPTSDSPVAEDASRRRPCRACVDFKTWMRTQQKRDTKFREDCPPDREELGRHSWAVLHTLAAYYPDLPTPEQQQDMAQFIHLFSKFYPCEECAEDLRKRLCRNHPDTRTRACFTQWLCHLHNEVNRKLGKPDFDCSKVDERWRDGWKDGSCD
NTR1 ag: agonists of human NTR1, primary screen, imaging, U2OS cells, beta-arrestin-GFP, high content. NTR1-U2OS beta-arrestin-GFP spot imaging, agonist mode. Neurotensin receptor type 1 (Homo sapiens), P30989. activation, % at 20 µM. 0.17% of 330,000 active;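 active = activation at or above 40% of the spot to cytoplasm intensity ratio, with at least 20 cells analyzed; inconclusive = wells under 20 cells, flagged as cytotoxic or low count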;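 note: 0% = DMSO without peptide and 100% = 100 nM NTR1 peptide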
H9c2 protect: cardioprotection against H2O2-induced cell death, primary screen, uHTS, H9c2 cells, ATPLite luminescence; H9c2 cardiomyocytes, H2O2 injury protection, 2 h; protection from H2O2 cell death, % at 20 µM; 0.63% of 360,000 active; AID 588492, 2011;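 active = compounds giving at least 50% protection of heart cells from peroxide-induced death in the single-dose screen, raw or plate-pattern-corrected value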;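 note: 0% = DMSO wells with peroxide and 100% = DMSO wells without peroxide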
UBC9 SUMO inh: inhibitors of in vitro SUMOylation cascade, primary screen, biochemical, HTRF, uHTS | 0.36% of 290,000 active | HTRF SUMOylation assay, SAE1/SAE2 + UBC9 | AID 2006, 2009 | inhibition, % at 35 µM; in the data active = inhibition above about 50%, passing the limit was not always enough; inconclusive = no clear call, values can overlap the other calls
Target sequence (P63279 whole entry, looked up): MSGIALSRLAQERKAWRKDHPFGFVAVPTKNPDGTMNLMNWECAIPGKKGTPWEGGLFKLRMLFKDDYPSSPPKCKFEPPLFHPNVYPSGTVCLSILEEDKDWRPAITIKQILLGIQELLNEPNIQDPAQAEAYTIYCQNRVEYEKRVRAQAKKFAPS
* hit, by the source's call; ? = inconclusive; . = no result shown.

SMILES	ALR inh	NTR1 ag	H9c2 protect	UBC9 SUMO inh
O=C(CNC1CCCCCC1)Nc1ccc(N2CCCC2)cc1	94*	2	.	-8
CCC(=O)Nc1c(C#N)c2nc3ccccc3nc2n1-c1ccc(C)cc1	.	.	-7	.
CCOc1cc2c(C#N)c(N(CC)CC)nc(N)c2c(N)n1	67	6	6	.
O=C(OCC(=O)N1CCN(C(=O)c2ccco2)CC1)c1cc(-c2ccco2)nc2ccccc12	93*	2	49*	43
CCc1ccc(/C=C/C(=O)c2cc(Br)ccc(=O)c2O)cc1	36	3	10	15
Cc1ccc(-c2nc(NCCCO)c3ccccc3n2)cc1	98*	5	-2	15
COC(=O)c1ccc(/C=C2\N=C(SC)SC2=O)cc1	99*	0	-5	-15
O=S(=O)(/C=C/C=C/S(=O)(=O)c1ccccc1)c1ccccc1	.	.	-19	.
Cc1cccc(NC(=O)CSc2nc(=O)n(CCCN3CCOCC3)c3c2CCCC3)c1	98*	1	-1	.
CC(=O)Nc1ccc(S(=O)(=O)NNC(=O)c2cccc(Cl)c2)cc1	99*	0	2	-3
Cn1c(-c2ccccc2)cnc1SCC(=O)N1CCCCC1	100*	0	-14	10
O=C(NC1CC1)C1Nc2ccc(OC(F)(F)F)cc2C2C=CCC12 (configuration not stated)	8	2	-6	.
Cc1onc(-c2ccccc2)c1C(=O)N/N=C/c1c[nH]c2ccccc12	3	-2	-13	-3
COc1ccc(-n2c(Cc3cccs3)nnc2SCC(=O)Nc2ccc3c(c2)OCCO3)cc1	0	0	3	-2
Cc1ccc(C(=O)Nc2ccccc2-c2ccccc2)o1	14	3	6	24
CCc1ccc(NC(=O)[C@H](Cc2c[nH]c3ccccc23)NC(=O)[C@@H]2Cc3ccccc3CN2)cc1	-29	2	-6	14
CC1(C)CC(=O)C(Sc2nnc(-c3ccc(NS(C)(=O)=O)cc3)n2Cc2ccco2)C(=O)C1	92*	0	-5	-3
O=C(/C=C/c1ccco1)NC(=S)Nc1ccc(N2CCOCC2)c(Cl)c1	5	-1	13	1
O=C(O)c1cccc(Nc2nc3ccccc3nc2NS(=O)(=O)c2ccc(F)cc2)c1	?	0	-12	.
O=C(Nc1ccc(O)cc1)c1ccc2c(c1)C(=O)N(N1C(=O)c3ccccc3C1=O)C2=O	91*	0	20	4
COC(=O)Cc1c(C)nc2nc(NCc3cccc([N+](=O)[O-])c3)[nH]n2c1=O	89*	2	1	22
COc1cc(C(=S)N(C)C)ccc1O	92*	0	2	-1
COCCNC(=O)c1c(N)n(CCCn2ccnc2)c2nc3ccccc3nc12	23	-1	10	87*
Cc1ccc(/C=C2\Oc3cc(OC(=O)N4CCOCC4)ccc3C2=O)cc1	-3	0	2	-17
COc1ccc(-c2cc(C(=O)N(C)Cc3ccccc3F)c3ccccc3n2)cc1OC	-4	10	66*	2
SMILES	ALR inh	NTR1 ag	H9c2 protect	UBC9 SUMO inh
O=C(Cn1nnc(-c2ccc([N+](=O)[O-])cc2)n1)NNC(=O)c1ccccc1	.	0	-1	8
CCC(=O)Oc1ccc(C/C(=N\O)c2ccc(O)cc2O)o1	98*	2	8	7
CCc1ccc(C2=CC(c3cc(Br)ccc3F)n3ncnc3N2)cc1 (configuration not stated)	3	2	4	31
CC(C)(C)c1nc(SCC(=O)Nc2ccc(N3CCOCC3)cc2)c2ccccc2n1	98*	1	0	-23
Nc1nonc1-n1nnc(C(=O)N/N=C/c2ccccn2)c1-c1ccccc1	.	0	49	-1
Cn1c(=NC(=O)c2ccco2)sc2ccccc21	.	2	-21	14
S=C(NCCNC(=S)Nc1ccccc1)Nc1ccccc1	-12	-1	-2	-1
COc1ccc(-c2ccc(SCC(=O)Nc3cccc(C(C)=O)c3)nn2)cc1OC	85*	4	2	16
Cc1nnc(NC(=O)CSCc2c(C)noc2C)s1	-11	2	1	.
CC(C)c1ccc(C(O)P(=O)(OC2CCCCC2)OC2CCCCC2)cc1 (configuration not stated)	-3	15	9	1
Cc1occc1C(=O)N1CCCC(Nc2ccc(F)cc2)C1 (configuration not stated)	98*	0	3	-1
Cc1cc(O)c(C(=O)/C=C/c2ccc(Cl)cc2)c(=O)o1	12	1	-21	14
COc1ccc(CCNC(=O)NC2CCCCC2)cc1OC	6	0	-3	21
CCOc1ccc(S(=O)(=O)N(C)CC(=O)NCCN2CCOCC2)cc1	2	0	-8	-7
O=C(Nc1ccccc1)c1nnsc1S(=O)c1ccc(Cl)cc1 (configuration not stated)	98*	-2	-31	22
Cn1cc(Cc2ccc(C(=O)NCc3ccccc3)cn2)c2ccccc21	.	.	11	.
N#Cc1c(-c2cccs2)nc(SCC(=O)c2cccs2)[nH]c1=O	98*	3	24	18
O=C(CC1CCCC1)N1CCCC(Nc2cccc(F)c2)C1 (configuration not stated)	92*	0	0	1
CCCCNc1nnc(SCC(=O)c2c(N)n(C3CC3)c(=O)[nH]c2=O)s1	-10	6	1	.
COc1cc(/C=N/NC(=O)CCn2nnc3ccccc32)ccc1O	99*	3	2	-12
C=CCOc1ccc(/C=N/NC(=O)C2CCCC2)cc1OCC	-18	0	10	1
Cc1ccc(-c2nc(CS(=O)CC(=O)NCc3ccco3)c(C)o2)cc1 (configuration not stated)	99*	0	-4	8
Cc1cccc(CSC2=NCCN2C(=O)c2ccco2)c1	96*	2	-2	5
CCCCCSc1nc(O)cc(=O)[nH]1	3	0	2	20
CCc1cccc(C)c1N(C(=O)Cn1c(COC)nc2ccccc21)C(C)COC (configuration not stated)	-10	1	4	18
SMILES	ALR inh	NTR1 ag	H9c2 protect	UBC9 SUMO inh
S=c1[nH]c2ccccc2n2cccc12	-6	2	9	11
COc1ccc(Nc2ccccc2C(=O)O)cc1	99*	2	0	0
Cc1ccc(Nc2ccc(C(=O)O)cc2N)cc1	99*	3	.	18
COc1cc(C[C@@H](CO)[C@H](CO)Cc2ccc(O)c(OC)c2)ccc1O	97*	1	.	.
C=CCc1cc(/C=C2/NC(=O)N(CC(=O)OC)C2=O)cc(OC)c1O	98*	1	10	-7
CN(C)NC(=O)c1ccsc1NC(=O)c1ccc(S(=O)(=O)N2CCCC2)cc1	87*	7	6	-10
Cc1cc2nc3c(=O)[nH]c(=O)[nH]c3nc2c([N+](=O)[O-])c1N	.	.	-5	76*
O=C(N/N=C/c1ccc(O)cc1)/C(=C/c1ccccc1)CCO	100*	-1	-6	14
Cc1cc(C)nc(NCC(O)CNc2ccccc2Cl)n1 (configuration not stated)	92*	-1	-3	0
